Source: PubChem BioAssay (NCATS)
Records with an inconclusive call do not appear. Entries that show only a call come without a potency. Calls of active or inactive are those of the source. The call rests on the fitted dose curve; in most records, active means well fitted curve in the direction sought with a large enough effect; inconclusive means small, poorly fitted or top-dose-only effect, or another doubt; inactive means no such curve, though single readings can be large; an effect the other way counts as inactive or inconclusive. Residues, ends and D or L forms follow the SMILES beside them. *: point of attachment. Cbz = O=C(OCc1ccccc1)*

Experiments:
[1] = qHTS Assay for Identification of Small Molecule Agonists for Thrombopoietin (TPO) Signaling Pathway (AID 917)
Summary of the method: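 First, Ba/F3 cells with human TPO receptor were held overnight without IL-3. Next, compounds and TPO (26 pM final) were added. After 24 hrs at 37 C, luciferase detection reagent was added and luminescence measured following 10 min at room temperature.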

[2] = biological target: Muscarinic acetylcholine receptor M1 (Rattus norvegicus) (UniProt P08482); assay: qHTS Assay for Antagonists of Acetylcholine Muscarinic M1 Receptor: Kinetic Measurement of Intracellular Calcium Response (AID 943); further: nearly all actives have a fitted effect of over 75% in size; further: potency means the concentration at half of the fitted maximal effect
Summary of the method: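 Antagonism is measured as inhibition of the carbachol-evoked calcium rise in CHO cells transfected with rat M1. Cells are dye-loaded, exposed to compound for 10 min, then stimulated with 100 nM carbachol (EC80).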

[3] = biological target: Muscarinic acetylcholine receptor M1 (Rattus norvegicus) (UniProt P08482); assay: qHTS Assay for Antagonists of Acetylcholine Muscarinic M1 Receptor: Measurement of IP-One Response (AID 944); further: nearly all actives have a fitted effect of over 75% in size
Summary of the method: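 Antagonist mode with rat M1 receptor transfected into CHO cells. Compound is added first for 10 min, carbachol at its EC80 follows for 30 min, and lysis reagents then allow TR-FRET detection of accumulated IP1.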

[4] = Confirmation and Secondary Assay for Modulators of Hemoglobin Beta Chain Splicing at IVS2 654 locus (AID 910);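 further: HeLa cells stably carrying EGFP split by mutant beta-globin IVS2-654 intron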
Summary of the method: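 HeLa cells stably expressing EGFP interrupted by β-globin IVS2-654 intron, seeded overnight in Opti-MEM/2% FCS, then treated 2 days at 37 °C. Restored splicing read as total peak GFP intensity per well by laser scanning cytometry (488 nm excitation, 500–520 nm emission); 500 nM antisense PNA as control.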

[5] = Confirmation and Secondary Assay for Modulators of Hemoglobin Beta Chain Splicing at IVS2 705 locus (AID 930);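 further: HeLa cells stably expressing the EGFP-705 splicing reporter; GFP fluorescence per well restored by corrected splicing of the IVS2-705 intron in EGFP; series mostly up to about 46 µM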
Summary of the method: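 Splice-correction reporter: EGFP cDNA split by beta-globin intron 2 bearing the 705 mutation, stably in HeLa. Compound incubation 2 days, 37C; fluorescent objects 5-250 µm summed per well.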

[6] = qHTS Assay for Identification of Small Molecule Antagonists for Thrombopoietin (TPO) Signaling Pathway (AID 918); conditions: TPO-dependent cell signaling reporter, antagonist mode; further: potency means the concentration at half of the fitted maximal effect; nearly all actives have a fitted effect of over 60% in size
Summary of the method: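 Inhibitors of TPO signaling are sought by stimulating IL-3-starved murine Ba/F3 cells (human TPO receptor, Glycoprotein IIb-driven luciferase) with TPO at its EC50 of 26 pM alongside compound. After 24 hrs at 37 C, reporter luminescence is measured.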

Sequence of Muscarinic acetylcholine receptor M1 (Rattus norvegicus) (P08482 whole entry, looked up): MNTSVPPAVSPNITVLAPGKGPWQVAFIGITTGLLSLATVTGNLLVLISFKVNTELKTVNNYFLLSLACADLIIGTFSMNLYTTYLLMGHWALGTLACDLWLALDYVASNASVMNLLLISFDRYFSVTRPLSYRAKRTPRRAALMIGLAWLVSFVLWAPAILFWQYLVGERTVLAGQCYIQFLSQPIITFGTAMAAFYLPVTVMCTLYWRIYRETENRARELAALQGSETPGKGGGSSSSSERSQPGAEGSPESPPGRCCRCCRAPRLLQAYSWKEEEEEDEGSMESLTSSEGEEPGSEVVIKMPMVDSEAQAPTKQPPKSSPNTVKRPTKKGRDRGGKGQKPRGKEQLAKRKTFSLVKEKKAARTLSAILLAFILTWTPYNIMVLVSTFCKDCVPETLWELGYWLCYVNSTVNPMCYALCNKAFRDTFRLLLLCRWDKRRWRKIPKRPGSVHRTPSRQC

O=c1[nH]c2cc(Cl)ccc2c(O)c1-c1ccc(Oc2ccccc2)cc1
Potency [1]: inactive

COc1ccc2c(c1)c(CC(=O)O)c(C)n2Cc1ccc(Cl)cc1
Potency [1]: inactive
Potency [2]: inactive

N[C@@H](Cc1c[nH]c2ccccc12)C(=O)O
Potency [1]: inactive
Potency [2]: inactive
Potency [3]: inactive

COc1ccccc1N1CCN(CCCCN2C(=O)c3ccccc3C2=O)CC1
Potency [1]: inactive

N#C/C(=C\c1ccc(O)c(O)c1)C(=O)NCCCNC(=O)/C(C#N)=C/c1ccc(O)c(O)c1
Potency [1]: inactive
Potency [2]: inactive

Fc1ccc(CN(C2=NCCN2)c2c(Cl)cccc2Cl)cc1
Potency [1]: inactive

c1ccc2c(c1)CC(N1CCN(c3cccc4c3OCCO4)CC1)C2
Potency [1]: inactive

COc1cc(/C=C(\C#N)C(=O)c2ccc(O)c(O)c2)cc(I)c1O
Potency [1]: inactive
Potency [2]: inactive

COc1ccccc1N1CCN(CCN(C(=O)c2ccc(F)cc2)c2ccccn2)CC1
Potency [1]: inactive

O=C1OC(=O)C2C3CCC(O3)C12 (configuration not stated)
Potency [4]: inactive
outcome [5]: inactive

CC(C)[C@H](NC(=O)OCc1ccccc1)C(=O)N[C@H](C=O)Cc1ccccc1 (Cbz-Val-Phe-aldehyde)
Potency [1]: inactive
Potency [2]: inactive

CN1C2CCC1CC(OC(c1ccccc1)c1ccccc1)C2 (configuration not stated)
Potency [4]: inactive
outcome [5]: inactive

COc1cc(CC(=O)O)ccc1O
Potency [1]: inactive
Potency [3]: inactive

N=C(N)SCCc1cnc[nH]1
Potency [6]: 0.794 µM (active)
Potency [2]: inactive

Cc1ccc([N+](=O)[O-])cc1S(=O)(=O)N(C)C
Potency [1]: inactive
Potency [2]: inactive
Potency [3]: inactive

CN1CCN(c2nc3cc(C(F)(F)F)ccc3n3cccc23)CC1
Potency [2]: inactive
Potency [3]: inactive

O=C(O)Cc1c[nH]c2ccc(O)cc12
Potency [1]: inactive
Potency [2]: inactive
Potency [3]: inactive

CCCCCCCCCCCCCCC[C@H](O)[C@H](N)CO
Potency [6]: 12.6 µM (active)
Potency [2]: 8.91 µM (active)
Potency [3]: inactive

CCCn1c(=O)c2[nH]c(-c3ccc(S(=O)(=O)O)cc3)nc2n(CCC)c1=O
Potency [1]: inactive
Potency [2]: inactive
Potency [3]: inactive

Cc1cccc(C(=O)NCN2CCN(c3ccccc3C#N)CC2)c1
Potency [2]: inactive

Oc1ccc(Cn2cc[nH]c2=S)cc1
Potency [1]: inactive
Potency [2]: inactive
Potency [3]: inactive

CC[C@@H]1Cc2cc(O)ccc2C2=C1c1ccc(O)cc1C[C@H]2CC
Potency [2]: 12.6 µM (active)

Nc1ncnc2c1ncn2C1CCCC1
Potency [2]: inactive

Nn1nnc2ccccc21
Potency [3]: inactive

NCCNS(=O)(=O)c1cccc2c(Cl)cccc12
Potency [2]: inactive
Potency [3]: inactive

O=S(=O)(c1cccc2c(Cl)cccc12)N1CCCNCC1
Potency [1]: inactive
Potency [3]: inactive

CCCCCCCCCCC/C=C\C(C)(C)/C=C\CCCC(=O)O
Potency [1]: inactive
Potency [2]: inactive
Potency [3]: inactive

CCCCCCCC/C=C\CCCCCCCC(=O)NCCc1ccc(O)c(O)c1
Potency [2]: inactive
Potency [3]: inactive

CCCc1c(OCCCOc2ccc(OCC(=O)O)cc2)ccc(C(C)=O)c1O
Potency [1]: inactive
Potency [3]: inactive

COc1ccc2c(c1)c(CC(=O)O)c(C)n2C(=O)c1ccccc1
Potency [1]: inactive
Potency [2]: inactive
Potency [3]: inactive

COc1cc(CNC(=O)CCCCCCC(C)C)ccc1O
Potency [1]: inactive
Potency [2]: inactive
Potency [3]: inactive

S=C(S)N1CCCC1
Potency [3]: inactive

O=c1oc(Cl)c(Cl)c2ccccc12
Potency [2]: inactive
Potency [3]: inactive

O=C(O)Cc1ccc(O)c(O)c1
Potency [2]: inactive

CCCOC(=O)c1c(-c2ccccc2)nc(CC)c(C(=O)SCC)c1CCC
Potency [1]: inactive
Potency [3]: inactive

COC(=O)[C@H](NC(=O)c1cc(-c2ccccc2)nc2ccccc12)c1ccccc1
Potency [1]: inactive
Potency [3]: inactive

Nc1ncnc2c1c(-c1ccc(Oc3ccccc3)cc1)cn2C1CCCC1
Potency [3]: inactive

CCN(CC)CCCCCCCCOC(=O)c1cc(OC)c(OC)c(OC)c1
Potency [2]: 2.82 µM (active)

COc1ccc(NC(=O)c2ccc(-c3ccc(-c4noc(C)n4)cc3C)cc2)cc1N1CCN(C)CC1
Potency [6]: 10 µM (active)

Nc1nc2[nH]c(=O)cnc2c(=O)[nH]1
Potency [1]: inactive
Potency [2]: inactive
Potency [3]: inactive

CCCCOC(=O)NS(=O)(=O)c1sc(CC(C)C)cc1-c1ccc(Cn2c(CC)nc3c(C)cc(C)nc32)cc1
Potency [3]: inactive

N[C@@H](Cc1ccc(O)c(I)c1)C(=O)O
Potency [1]: inactive
Potency [2]: inactive
Potency [3]: inactive

C[C@H](O)C(=O)C1=Nc2c(nc(N)[nH]c2=O)NC1
Potency [1]: inactive
Potency [3]: inactive

NC(N)=NC(N)=Nc1cccc(Cl)c1
Potency [3]: inactive

N#C/C(=C\c1ccc(O)c(O)c1)C(=O)NCCc1ccccc1
Potency [2]: inactive

Cc1cc2c(cc1Cl)N(C(=O)Nc1ccnc3ccccc13)CC2
Potency [1]: inactive
Potency [2]: inactive
Potency [3]: inactive
